This note sets out measurements from PubChem BioAssay (NCATS).

Assay [1] relates to HEK293. The assay is described as follows: Cytotoxic Profiling of Annotated Libraries Using Quantitative High-Throughput Screening (AID 1296008). Note: potency is the fitted concentration of half-maximal effect. The note with it: Five cell lines viability, CellTiter-Glo ATP luminescence, 48-72 h; max response: active compounds read low. Put shortly: (§1)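 Compounds were pin-transferred onto cells and incubated 48 or 72 hr at 37 degree Celsius, 95% humidity. CellTiter-Glo was added, plates sat 10 min at room temperature, then ATP-coupled luminescence was imaged as the viability read-out.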
On the technique in general: In ATP-based viability assays light output follows the ATP content of the culture.

The subject of assay [2] is NIH3T3. The description is as above. The conditions noted are these: Five cell lines viability, CellTiter-Glo ATP luminescence, 48-72 h; max response: active compounds read low. In a few lines:
as §1

For assay [3], the system named is HaCat. The assay is described as above. The conditions noted are these: Five cell lines viability, CellTiter-Glo ATP luminescence, 48-72 h; max response: active compounds read low. Put shortly:
as §1

The subject of assay [4] is HACAT. The assay is described as follows: qHTS assay to identify novel small-molecules to repurpose for Merkel cell carcinoma treatment (AID 1296009). The note with it: MCC and control cell lines, CellTiter-Glo viability, 72 h; at 44.8 µM (top of the series) unless noted. In a few lines: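 Viability readout: ATP luminescence (CellTiter-Glo) after 72 hr drug exposure at 37 degree celsius. Dose-response format was 8 points for NPC and 11 points for MIPE; data normalized to in-plate controls.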
On the technique in general: Quantitative high-throughput screening tests each substance at several concentrations.

Results filed as inconclusive are left out. Calls of active or inactive are those of the source. Calls come from the whole dose curve; as a rule, active = well fitted inhibition curve with a large enough effect; inconclusive = small, poorly fitted or top-dose-only effect; inactive = flat fitted curve, though single readings scatter. Where a SMILES comes first, the peptide text is derived from it. The star is where a group is joined. Cbz = O=C(OCc1ccccc1)*; CH2Cl = ClC*
Note: nearly all actives have a fitted effect of over 60% in size.

For the compound `C/C=C(\C)C(=O)O[C@H]1C=C(CO)C(=O)[C@H](OC(C)=O)[C@H]1C(C)C`, the Potency in assay [1] is 8.05 µM (active). For `CCC(CC)C(c1ccc(Nc2nc3ccccc3s2)cc1)n1cncn1` (stereo not given), the Potency in assay [1] is 10.3 µM (active). With `C=CC(=O)N1CCN(C(=O)CNc2cc(-c3ccccc3Cl)c(Cl)cc2OC)CC1`, the Potency in assay [1] is 18.4 µM (active). For the compound `C=C1C(=O)OC2/C=C(\C)CC3C=C(CC/C=C(\C)CCC12)C(=O)O3` (stereo not given), the Potency in assay [1] was 11.4 µM (active).

For `CC(=O)OC1[C@H]2[C@@H](C[C@@H](C)[C@@H]3C=CC(=O)[C@@]13C)OC(=O)[C@@H]2C` (stereo not given in full), in assay [1], the Potency was 16.4 µM (active).

Take `C/C=C(/C)C(=O)O[C@H]1C=C(CO)C(=O)[C@H](OC(=O)/C(C)=C/CO)[C@H]1C(C)C`: the Potency in assay [1] is 3.6 µM (active). As to `Cc1ccc(NC(=O)C(C)C)cc1C1CCN(Cc2ccc(Oc3ccc(F)c(F)c3)cc2)CC1`, the Potency in assay [1] was 13 µM (active). Same read-out and setting: in the case of `CC(C)CC(=O)c1c(O)cc2c(c1O)C(CC(C)C)C1=C(O2)C(C)(C)C(=O)C(C)(C)C1=O` (stereo not given) it was 5.63 µM (active).

With `COc1ccc(CNc2nc(N(CCO)CCO)nc3c2ncn3C(C)C)cc1`, the Potency in assay [1] was 4.61 µM (active). For `Nc1nc(Nc2ccc3c(c2)CCC(N2CCCC2)CC3)nn1-c1cc2c(nn1)-c1ccccc1CCC2` (stereo not given), the Potency in assay [1] is 8.2 µM (active). On to `CN(C)C(=O)COC(=O)c1cc(-c2ccc(C3CCNCC3)cc2)c2ccc(-c3ccc(C(F)(F)F)cc3)cc2c1`, for which, in assay [1], the Potency was 4.61 µM (active). Regarding `CC[C@@H](C)[C@@H]1OC2(C=C[C@H]1C)C[C@@H]1C[C@H](C/C=C(\C)[C@H](O[C@H]3C[C@H](OC)[C@H](O[C@H]4C[C@H](OC)[C@H](NC(C)=O)[C@H](C)O4)[C@H](C)O3)[C@H](C)/C=C/C=C3\CO[C@H]4[C@H](O)C(C)=C[C@@H](C(=O)O1)[C@@]34O)O2` (stereo not given in full), the Potency in assay [1] is 3.21 µM (active). Still for that read-out and setting: under `COc1cc2c(NC3CCN(C(C)C)CC3)nc(N3CCC(F)(F)CC3)nc2cc1OCCCN1CCCC1` stands 8.2 µM (active); under `CC(OC1OCCN(Cc2n[nH]c(=O)[nH]2)C1c1ccc(F)cc1)c1cc(C(F)(F)F)cc(C(F)(F)F)c1` (stereo not given), 11.6 µM (active); under `FC(F)(F)c1ccc(CNc2ccc(Cc3c[nH]c4ncc(Cl)cc34)cn2)cn1`, 26.3 µM (active).

For `Cc1cc2occ(CN(C)CCN(C)Cc3cn(-c4cccc(C(F)(F)F)c4)c4ccccc34)c(=O)c2cc1C`, the Potency in assay [1] is 8.2 µM (active).

As to `N#Cc1cc(CN2CCC(Nc3ncnc4sc(Cl)cc34)CC2)ccc1F`, the Potency in assay [1] is 14.6 µM (active). On the same count and under the same terms, in the case of `O=C(Nc1ccc2[nH]nc(-c3ccncc3)c2c1)[C@@H]1CCN(CC(=O)N2CCN(c3ccc(-c4ncccn4)cc3)CC2)C1` it was 10.3 µM (active); in that of `Nc1cccc(CNC(=O)c2ccc(Oc3ccc(OCc4cccc(F)c4)cc3)nc2)c1`, 11.6 µM (active); in that of `O=C(NC1(c2ccccc2)CC1)c1c(CN2CCC(N3CCCCC3)CC2)c(-c2cccc(C(F)(F)F)c2)nc2cc(Br)ccc12`, 14.6 µM (active). `CCCc1cc(C)[nH]c(=O)c1CNC(=O)c1cc(-c2ccnc(N3CCN(C)CC3)c2)cc2c1cnn2C(C)C`: in assay [1], the Potency was 8.2 µM (active).

Turning to `Cn1sc(=O)n(Cc2ccccc2)c1=O`, the Potency in assay [1] was 6.51 µM (active). Same read-out and setting: under `CCCCCCCCn1cc(CN(CC)CC)c2cc(-c3cnc(N)nc3)ccc21` stands 16.4 µM (active); under `C[C@H](Oc1cc(-c2cnn(C3CCNCC3)c2)cnc1N)c1c(Cl)ccc(F)c1Cl`, 9.2 µM (active). Regarding `CCN1CCN(Cc2ccc(NC(=O)c3ccc(C)c(Oc4ncnc5[nH]c(C)cc45)c3)cc2C(F)(F)F)CC1`, the Potency in assay [1] was 13 µM (active). As for `C[C@H]1[C@H](/C=C/c2ccc(-c3ccccc3C#N)cn2)[C@@H]2[C@@H](C)OC(=O)[C@@H]2C[C@@H]1C`, the Potency in assay [1] is 13 µM (active).

As for `C=C1CC2[C@@]3(C)C=CC(=O)C(C)(C)C3=C(O)C(=O)[C@@]2(C)C2(C(=O)OC)C(=O)C(C)OC(=O)[C@@]12C` (stereo not given in full), the Potency in assay [1] is 7.96 µM (active). In the case of `C=C1C(=O)O[C@H]2C[C@@H](C)[C@@H]3CCC(=O)[C@@]3(C)C[C@H]12`, the Potency in assay [1] was 6.51 µM (active).

For `Cn1ncc(Cl)c1-c1cc(C(=O)NC(CN)Cc2ccc(F)c(F)c2)oc1Cl` (stereo not given), in assay [1], the Potency is 0.231 µM (active).

As to `C/C=C(/C)C(=O)O[C@H]1[C@H](OC(=O)/C(C)=C\C)[C@@]23C(CC1(C)C)[C@]1(CCC4[C@@]5(C)CC[C@H](O[C@@H]6O[C@H](C(=O)O)[C@@H](O)[C@H](O[C@@H]7O[C@H](CO)[C@H](O)[C@H](O)[C@H]7O[C@@H]7O[C@@H](C)[C@H](O)[C@@H](O)[C@H]7O[C@@H]7OC[C@@H](O)[C@H](O)[C@H]7O)[C@H]6O[C@@H]6O[C@H](CO)[C@H](O)[C@H](O)[C@H]6O)C(C)(C)C5CC[C@@]4(C)[C@]1(C)C[C@H]2O)O[C@H]3O` (stereo not given in full), the Potency in assay [1] was 1.74 µM (active). On to `C=C1C(=O)O[C@@H]2C[C@@]3(C)CCCC(=C)[C@]3(O)C[C@H]12`, for which the Potency in assay [1] is 13 µM (active). As for `COc1cc(-n2cnc3cc(-c4ccc(Cl)cc4)sc3c2=O)ccc1OCCN1CCCC1`, the Potency in assay [1] is 10.3 µM (active). Turning to `CCN1CCN(Cc2ccc(C(=O)Nc3ccc(C)c(Oc4ccc5c(c4)CC(=O)N5)c3)cc2C(F)(F)F)CC1`, in assay [1], the Potency was 13 µM (active). As to `CCC(C(C)O)n1ncn(-c2ccc(N3CCN(c4ccc(OCC5COC(Cn6cncn6)(c6ccc(F)cc6F)C5)cc4)CC3)cc2)c1=O` (stereo not given), the Potency in assay [1] is 5.8 µM (active). In the case of `Cc1cc(-c2nc3cc(F)ccc3s2)ccc1NC(=O)[C@@H](N)CCCCN`, the Potency in assay [1] was 14.6 µM (active). Regarding `Cn1ncc(Cl)c1-c1cc(C(=O)N[C@H](CN)Cc2ccc(F)c(F)c2)oc1Cl`, the Potency in assay [1] was 0.366 µM (active). The same measure, in the same setting: under `Cc1cc(N2CCN(C(=O)Oc3ccc(-c4ccccc4)cn3)CC2)c2ccccc2n1` stands 8.2 µM (active); under `C=CS(=O)(=O)NC1CCN(C(=O)CNc2cc(I)c(Cl)cc2OC)CC1`, 8.2 µM (active).

Consider `CCN1CCN(Cc2ccc(NC(=O)c3ccc(C)c(Oc4ccnc5[nH]ccc45)c3)cc2C(F)(F)F)CC1`, for which the Potency in assay [1] is 9.04 µM (active).

For the compound `CC(C)C[C@H](NC(=O)CNC(=O)OCc1ccccc1)C(=O)N[C@@H](Cc1ccccc1)C(=O)CCl` (Cbz-Gly-Leu-Phe-CH2Cl), the Potency in assay [1] was 9.2 µM (active). For `COc1cc2c(cc1OC)CN(C(=O)/C=C/c1c(-c3ccccc3)n(C)c3ncccc13)CC2`, the Potency in assay [1] is 7.31 µM (active).

For `C=C(NC(=O)C(=C)NC(=O)c1csc(C2=NC3c4csc(n4)C4NC(=O)c5csc(n5)C(C(C)(O)C(C)O)NC(=O)C5CSC(=N5)/C(=C/C)NC(=O)C(C(C)O)NC(=O)c5csc(n5)C3(CC2)NC(=O)C(C)NC(=O)C(=C)NC(=O)C(C)NC(=O)C(C(C)CC)NC2C=Cc3c(C(C)O)cc(nc3C2O)C(=O)OC4C)n1)C(N)=O` (stereo not given), the values for the Potency in assay [1] and in assay [2] were 1.16 µM (active) and 4.61 µM (active), respectively. `C=C1C(=O)OC2/C=C(/C)C3=CC(=O)C(C)(CC(OC(=O)/C(C)=C/COC(C)=O)C12)O3` (stereo not given): the Potency in assay [1] was 2 µM (active); in assay [2] it was 3.99 µM (active). Consider `CCCc1cc2c(N3CCN(C4=NCC(C)(C)S4)CC3)ncnc2s1`, for which the Potency in assay [1] is 5.8 µM (active). Also, the call in assay [3] and in assay [4] was inactive. Turning to `CN(C)Cc1ccc(-c2cnn3c(-c4cccc(NC(=O)c5cccc(C(F)(F)F)c5)c4)ccnc23)cc1`, the Potency was 7.31 µM (active) in assay [1] and 16.4 µM (active) in assay [2].
